In PubChem BioAssay (NCATS) one finds Potency, activity change, negative = inhibition and outcome data, which are given here for 10 compounds.

Values joined by “and” are separate entries in the source; they are usually repeats but may differ in a detail not shown here. Equal values may be shown once. Results filed as inconclusive are left out. Some structures have more than one record in an assay (separate samples or runs), and their calls can disagree. Active and inactive are the calls of the source. Unless noted, calls follow the shape of the dose curve; as a rule, active = well fitted curve in either direction with a large enough effect (not every such curve was filed as active); inconclusive = small, poorly fitted or top-dose-only effect, or another doubt; inactive = flat fitted curve, though single readings scatter. Some results are limits rather than exact numbers.

Experiment [1] concerns the target Cytochrome P450 1A2 (Homo sapiens) (UniProt P05177). Put plainly: p450-cyp1a2 (AID 410; calls by dose curve; also: potency is read from the fitted curve at half-maximal effect). In short, it runs like this: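 O-Demethylation of luciferin 6' methyl ether by human CYP1A2 is monitored as luciferase luminescence. Substrate sits at Km (100uM); enzyme is 20nM. Values are scaled to 57 uM furafylline as maximal inhibition.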
A short description of experiment [2]: NFAT Signaling Pathway (AID 444).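 Also: carbachol stimulus at about its EC50 of 1 µM final; % is scaled to controls: 0 for no effect and ±100 for the full control effect.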 The conditions noted are these: Jurkat NFAT-bla M1, carbachol, beta-lactamase ratio, 5 h; at 17.2 µM (top of the series) unless noted. The essentials: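 Jurkat cells with NFAT-driven β-lactamase reporter and co-expressed M1 receptor, stimulated with carbachol (final 1 uM, ~EC50), compound titration, 5 h at 37 °C. CCF4 loaded 1 h at RT; 460/530 nm ratio gave %activity and AC50.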

Experiment [3] can be described thus: Stat Signaling Pathway (AID 446).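 Also: ME-180 cervical cancer cells given 40 pM IL-6 alongside compound; SIE-controlled beta-lactamase reporter measured as 460/530 nm FRET emission ratio; % is scaled to controls: 0 for no effect and ±100 for the full control effect.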 In short, it runs like this: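 FRET read-out (405 nm excitation, 460/530 nm emission) of a beta-lactamase reporter under a STAT-inducible element in ME-180 cervical carcinoma cells. Cells with compound receive 40 pM IL-6 for 5 h. Values are normalised to AC90 stimulation and AC90 JAK-inhibitor controls.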
Experiment [4] has as its target Glucocorticoid receptor (Homo sapiens) (UniProt P04150). Nature of the experiment: GR-GFP Redistribution (AID 450;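 active = compounds whose dose series gives a full or clear partial fitted curve of increased nuclear translocation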; also: potency is read from the fitted curve at half-maximal effect). As to conditions: U2OS GR-GFP nuclear translocation, laser cytometry, 2 h.
The target is the same in experiment [5]. Nature of the experiment: GR-EFC Redistribution (AID 451; calls by dose curve; also: potency is read from the fitted curve at half-maximal effect). As to conditions: CHO-K1 GR-EFC translocation, beta-gal luminescence, 2 h. In short, it runs like this:
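CHO-K1 cells expressing nuclear EA and GR-ED fragments of b-gal; compounds titrated up to 46 uM final, 2 h at 37 C. GR nuclear translocation read as complemented b-gal luminescence after 1 h RT detection.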

In experiment [6] the target is Mitogen-activated protein kinase 10 (Mus musculus) (UniProt Q61831). Put plainly: JNK3 AlphaScreen Assay (AID 530).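 Also: kinase came from lysate of stimulated human HepG2 cells; signal reports phosphorylation of biotinylated GST-cJun 1-79 at Ser73 with 10 µM ATP; % is scaled to controls: 0 for no effect and ±100 for the full control effect.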 In short, it runs like this:
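Activity was read by AlphaScreen after JNK3-containing HepG2 lysate (cytokine pre-activated) phosphorylated biotinylated GST-cJun with 10 uM ATP at room temperature. Phospho-Ser73 cJun antibody with Protein-A acceptor beads provided detection.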
(In general: Bead proximity is the source of the signal in Alpha formats.)

For experiment [7], the target named is 3',5'-cyclic-AMP phosphodiesterase 4B (Homo sapiens) (UniProt Q07343). Nature of the experiment: qHTS Assay for Inhibitors of PDE-IV (AID 607; active = well fitted activation curve with a large enough effect in the main read-out, with a control signal flat, not every such curve was filed as active; also: % of control where 0% means no effect). The essentials: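 Cell-based read-out of cAMP via a modified cyclic nucleotide-gated channel and membrane potential dye (535/590 nm) in HEK293 cells expressing PDE4 endogenously. Compounds tested up to 22.9 uM final; 100 uM RO 20-1724 reference.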
3',5'-cyclic-AMP phosphodiesterase 4B (Homo sapiens), sequence (Q07343 whole entry, looked up): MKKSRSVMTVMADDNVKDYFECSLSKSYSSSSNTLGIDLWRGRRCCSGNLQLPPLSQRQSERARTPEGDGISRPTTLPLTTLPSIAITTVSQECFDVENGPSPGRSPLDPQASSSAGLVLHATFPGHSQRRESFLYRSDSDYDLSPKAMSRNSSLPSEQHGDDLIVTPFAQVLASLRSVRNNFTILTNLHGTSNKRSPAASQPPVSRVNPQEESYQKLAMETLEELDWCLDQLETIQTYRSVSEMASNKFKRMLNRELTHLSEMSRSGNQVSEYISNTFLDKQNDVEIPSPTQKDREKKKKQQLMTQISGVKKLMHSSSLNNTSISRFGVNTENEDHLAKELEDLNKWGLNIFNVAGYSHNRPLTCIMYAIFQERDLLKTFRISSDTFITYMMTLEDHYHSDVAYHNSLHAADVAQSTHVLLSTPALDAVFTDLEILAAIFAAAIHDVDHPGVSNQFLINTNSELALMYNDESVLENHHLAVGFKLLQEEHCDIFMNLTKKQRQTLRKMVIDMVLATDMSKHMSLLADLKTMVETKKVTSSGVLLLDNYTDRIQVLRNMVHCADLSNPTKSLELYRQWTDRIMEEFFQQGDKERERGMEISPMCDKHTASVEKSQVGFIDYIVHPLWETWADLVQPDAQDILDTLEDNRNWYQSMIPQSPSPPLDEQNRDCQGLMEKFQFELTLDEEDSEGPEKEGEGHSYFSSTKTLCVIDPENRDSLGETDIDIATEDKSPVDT
For orientation: Quantitative high-throughput screening tests each substance at several concentrations.

The test system of the next experiment is 7G8. Put plainly: qHTS profiling for inhibitors of Plasmodium falciparum proliferation (AID 504749; active = well fitted curve in the direction sought with a large enough effect; an effect the other way counts as inactive or inconclusive; also: nearly all actives have a fitted effect of over 60% in size; also: potency is read from the fitted curve at half-maximal effect). As to conditions: P. falciparum in erythrocytes, SYBR Green DNA, 72 h; series mostly up to 12.8 µM. In short, it runs like this:
(§1)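 Each compound contacts P. falciparum-infected red blood cells for 72 h at 37 C; lysis buffer (Tris, EDTA, saponin, Triton X, SYBR Green I) is added and fluorescence measured next morning; values normalized to controls.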

Another experiment concerns DIV14. The description is as above. The conditions noted are these: P. falciparum in erythrocytes, SYBR Green DNA, 72 h; series mostly up to 12.8 µM. In short, it runs like this: as §1
Another experiment deals with GB4. Described as above. The conditions noted are these: P. falciparum in erythrocytes, SYBR Green DNA, 72 h; series mostly up to 12.8 µM. The essentials: as §1
The nature of experiment [8]: S16 Schwann cell PMP22 intronic element firefly luciferase assay (AID 624032; active = well fitted curve in the direction sought with a large enough effect; an effect the other way counts as inactive or inconclusive;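 also: plate controls were DMSO for no effect and PTC124 positive control mean for full effect; nearly all actives have a fitted effect of over 30% in size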). The essentials: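 Rat S16 Schwann cells stably carrying firefly luciferase driven by a PMP22 intronic element, in 10% FBS, treated 24 h at 37 C. ONE-Glo luminescence normalized to PTC124 control and DMSO (0%); curves classed by r2, magnitude and activity.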
A short description of experiment [9]: S16 Schwann cell PMP22 intronic element beta-lactamase assay (AID 624044; calls by dose curve;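 also: 0% = DMSO and -100% = potassium clavulanate positive control; nearly all actives have a fitted effect of over 15% in size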). In short, it runs like this:
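Beta-lactamase reporter under a PMP22 intronic regulatory element in stable S16 rat Schwann cells; 24 h compound exposure. 460 nm blue signal normalized between DMSO (0%) and potassium clavulanate, with 535 nm FRET tracking viability; curves classed by r2 and response.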

In another experiment the test system is CP203. Nature of the experiment: qHTS profiling for inhibitors of Plasmodium falciparum proliferation (AID 504749). Also: nearly all actives have a fitted effect of over 60% in size. Also: potency is read from the fitted curve at half-maximal effect. As to conditions: P. falciparum in erythrocytes, SYBR Green DNA, 72 h; series mostly up to 12.8 µM. The essentials:
as §1

Experiment [10] in a line: AP1 Signaling Pathway (AID 357).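 Also: ME-180 reporter cells stimulated with EGF at its EC50 level; % is scaled to controls: 0 for no effect and ±100 for the full control effect.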 In short, it runs like this:
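Read-out was the 460nm/530nm emission ratio (excitation 405nm) after CCF4 loading for 2.5 hours at room temperature. Cells carried an AP-1-driven beta-lactamase reporter, were stimulated with EC50 EGF plus compound for 5 hours, and AC50 values came from titrations.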

Another experiment relates to ATS95. Nature of the experiment: qHTS profiling for inhibitors of Plasmodium falciparum proliferation (AID 504749). Also: nearly all actives have a fitted effect of over 60% in size. Also: potency is read from the fitted curve at half-maximal effect. The conditions noted are these: P. falciparum in erythrocytes, SYBR Green DNA, 72 h; series mostly up to 12.8 µM. The essentials:
as §1

Cytochrome P450 1A2 (Homo sapiens), sequence (P05177 whole entry, looked up): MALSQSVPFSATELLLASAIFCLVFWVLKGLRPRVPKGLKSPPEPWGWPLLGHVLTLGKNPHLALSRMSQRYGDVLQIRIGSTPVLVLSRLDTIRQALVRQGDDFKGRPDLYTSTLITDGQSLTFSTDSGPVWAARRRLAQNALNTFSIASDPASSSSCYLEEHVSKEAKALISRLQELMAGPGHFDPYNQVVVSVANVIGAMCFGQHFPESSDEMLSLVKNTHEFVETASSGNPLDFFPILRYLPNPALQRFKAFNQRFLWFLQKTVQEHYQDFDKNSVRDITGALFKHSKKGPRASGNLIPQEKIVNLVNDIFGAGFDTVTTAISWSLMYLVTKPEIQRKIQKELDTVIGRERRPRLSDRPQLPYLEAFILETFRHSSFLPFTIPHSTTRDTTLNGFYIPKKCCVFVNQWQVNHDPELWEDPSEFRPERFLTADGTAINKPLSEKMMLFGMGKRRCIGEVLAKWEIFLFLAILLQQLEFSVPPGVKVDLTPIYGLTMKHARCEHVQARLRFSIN
Glucocorticoid receptor (Homo sapiens), sequence (P04150 whole entry, looked up): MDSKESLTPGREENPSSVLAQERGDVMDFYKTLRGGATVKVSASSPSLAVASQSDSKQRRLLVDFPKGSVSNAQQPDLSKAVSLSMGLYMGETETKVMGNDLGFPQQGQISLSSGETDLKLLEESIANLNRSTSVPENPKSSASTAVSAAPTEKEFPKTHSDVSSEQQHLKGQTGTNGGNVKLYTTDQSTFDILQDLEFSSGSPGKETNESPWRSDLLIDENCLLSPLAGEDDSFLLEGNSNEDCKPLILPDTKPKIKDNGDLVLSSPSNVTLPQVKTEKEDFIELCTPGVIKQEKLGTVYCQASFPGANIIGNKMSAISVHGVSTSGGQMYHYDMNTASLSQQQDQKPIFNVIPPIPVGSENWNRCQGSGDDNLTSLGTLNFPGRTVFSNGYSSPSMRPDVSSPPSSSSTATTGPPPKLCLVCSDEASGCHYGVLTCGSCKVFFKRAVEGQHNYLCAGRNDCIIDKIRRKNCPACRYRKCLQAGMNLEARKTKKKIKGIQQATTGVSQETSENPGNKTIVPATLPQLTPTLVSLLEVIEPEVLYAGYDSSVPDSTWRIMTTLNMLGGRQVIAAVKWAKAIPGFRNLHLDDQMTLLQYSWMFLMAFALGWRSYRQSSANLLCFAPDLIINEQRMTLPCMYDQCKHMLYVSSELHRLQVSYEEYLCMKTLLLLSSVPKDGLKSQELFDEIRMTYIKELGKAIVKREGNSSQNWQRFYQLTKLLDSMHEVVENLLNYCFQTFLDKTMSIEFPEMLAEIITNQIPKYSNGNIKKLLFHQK

As to `CCOC(=O)Oc1c(OC)cc(C(=O)O[C@H]2C[C@H]3CN4CCc5c([nH]c6cc(OC)ccc56)[C@@H]4C[C@H]3[C@@H](C(=O)OC)[C@@H]2OC)cc1OC`, the Potency result in experiment [1] and in experiment [6] was “inactive” each time. For the same compound, in [2], the activity change, negative = inhibition was -2.78% (inactive). For the same compound, the compound was called inactive in experiment [3] and in [7]. The Potency in [4] was > 20.6 µM (inactive); in experiment [5], > 20.6 µM (inactive); in the experiment on 7G8 it was 2.51 µM (active); in the experiment on DIV14, 5.73 µM (active); with GB4, 6.42 µM (active).
As to `O=C(O)[C@@H]1[C@@H]2C[C@H]3c4[nH]c5ccccc5c4CCN3C[C@@H]2CC[C@@H]1O`, the Potency in [1] is 12.6 µM (active) and inactive; in experiment [4] it was > 20.6 µM (inactive) and > 46 µM (inactive); in experiment [5], > 20.6 µM (inactive) and > 46 µM (inactive). For the same compound, the activity change, negative = inhibition in [2] is -27% (inactive). For the same compound, the compound was called inactive in experiment [3] and in experiment [7]. For the same compound, the Potency result (in [6]; in experiment [8]; in [9]; with CP203) was “inactive” each time.
As for `C[C@H](CCC(=O)O)[C@H]1CC[C@@H]2[C@H]3[C@@H](CC[C@@]21C)[C@]1(C)CC[C@H](O)C[C@@H]1C[C@@H]3O`, the result in experiment [10], in experiment [3] and in experiment [7] was inactive. Also, the activity change, negative = inhibition in experiment [2] is -6.74% (inactive). Also, the Potency entry in experiment [6] was “inactive”.
`CC[N+]1(C)[C@@H]2CC[C@H]1CC(OC(=O)[C@H]1CC[C@@](C(=O)OC3C[C@H]4CC[C@@H](C3)[N+]4(C)CC)(c3ccccc3)c3ccccc31)C2` (some centres not stated): the result in experiment [10], in experiment [3] and in experiment [7] was inactive. Besides, the Potency in [4] and in experiment [5] was > 20.6 µM (inactive) in each case. Further, the Potency entry in experiment [6] was “inactive”.
Consider `C[C@@]12C=CC(=O)C=C1CC[C@H]1[C@H]3CC[C@](O)(C(=O)CO)[C@]3(C)CC(=O)[C@@H]12`, for which the compound was called inactive in experiment [10], in experiment [3] and in [7]. Also, in [2], the activity change, negative = inhibition is -19.6% (inactive).
Turning to `CCC(=O)OCC(=O)[C@@]1(OC(=O)CC)[C@H](C)C[C@@H]2[C@@H]3[C@H]([C@@H](O)C[C@@]21C)[C@]1(C)C=CC(=O)C=C1C[C@@H]3Cl`, the result in experiment [10] and in experiment [7] was inactive. Also, the activity change, negative = inhibition in experiment [2] is 14% (inactive). Moreover, the Potency in [4] is 0.00423 µM (active); in the experiment on 7G8, 1 µM (active); in the experiment on DIV14, 5.1 µM (active). Moreover, the Potency result in experiment [6], in [8] and in experiment [9] was “inactive” in each case.
With `C[C@H](CCC(=O)O)[C@H]1CC[C@@H]2[C@@H]3[C@@H](O)C[C@H]4C[C@@H](O)CC[C@@]4(C)[C@H]3CC[C@@]21C`, the compound was classed as inactive in experiment [10] and in experiment [7]. Also, the activity change, negative = inhibition in [2] is 14.2% (inactive). The Potency entry (in experiment [6]; in [8]; in the experiment with 7G8; with ATS95; in the experiment on CP203; with DIV14) was “inactive” each time. In the experiment on GB4, the Potency result is “inactive”.
For the compound `Cc1ccsc1/C=C\C1=NCCCN1C`, the compound was classed as inactive in experiment [10], in [3] and in [7]. Also, the Potency in experiment [4] and in [5] was > 20.6 µM (inactive) throughout. In addition, the Potency entry (in experiment [6]; with 7G8; in the experiment with ATS95; with CP203; in the experiment with DIV14; with GB4) was “inactive” in each case.
With `C=C(C)[C@H]1CC[C@]2(CO)CC[C@]3(C)[C@@H](CC[C@H]4[C@@]5(C)CC[C@@H](O)C(C)(C)[C@@H]5CC[C@@]43C)[C@H]12`, the Potency result in experiment [1] and in experiment [6] was “inactive” in each case. Moreover, the activity change, negative = inhibition in [2] is -4.45% (inactive). The compound was classed as inactive in experiment [3] and in experiment [7]. In addition, the Potency in experiment [4] and in [5] was > 20.6 µM (inactive) in each case.
For `CC[C@]1(c2ccccc2)NC(=O)N(C)C1=O`, the compound was called inactive in [10], in experiment [3] and in experiment [7]. In experiment [2], the activity change, negative = inhibition was -14.9% (inactive). Moreover, in [6], the Potency entry was “inactive”.
